Data: PubChem BioAssay (Tox21)
Several values for one entry are separate records, joined by “and”; a condition that tells them apart may be missing. Equal values may be shown once. Inconclusive results are not listed. Unmarked numbers belong to inactive results. Activity calls are given as the source filed them. Calls follow the shape of the dose curve; as a rule, active = well fitted activation curve with a large enough effect in the signal ratio in the repeat runs (not every such curve was filed as active); inconclusive = weak or mixed curves, or effect the other way; inactive = no such curve, though single readings can be large or run the other way; the % refers to the signal ratio.

assay: qHTS assay for small molecule agonists of the antioxidant response element (ARE) signaling pathway (AID 743202); conditions: HepG2 ARE-bla reporter, beta-lactamase FRET, 16 h; series mostly up to 73.3 µM; activation: at the top concentration
From the text: U.S. Tox21 Program National Center for Advancing Translational Sciences [NCATS] NIH Chemical Genomics Center [NCGC] U.S. Environmental Protection Agency [EPA] National Institutes of Environmental Health Sciences [NIEHS] National Toxicology Program [NTP] U.S. Food and Drug Administration [FDA] Tox21 Assay Overview: Oxidative stress has been implicated in the pathogenesis of a variety of diseases ranging from cancer to neurodegeneration. The antioxidant response element (ARE) signaling pathway plays an important role in the amelioration of oxidative stress. The CellSensor ARE-bla HepG2 cell line (Invitrogen) can be used for analyzing the Nrf2/antioxidant response signaling pathway. Nrf2 (NF-E2-related factor 2) and Nrf1 are transcription factors that bind to AREs and activate these genes. The CellSensor ARE-bla Hep G2 cell line contains a beta-lactamase reporter gene under control of the Antioxidant Response Element (ARE) stably integrated into HepG2 cells. The activation of the report gene under culture conditions can be detected by fluorescence intensity. This cell line has been used to screen the Tox21 10K compound library to identify agonists that induce oxidative stress.
Tox21 Assay Protocol Summary: The ARE-bla cells were dispensed at 2,000 cells/5 ul/well in 1536-well black wall/clear bottom plates using a Multidrop dispenser. After the assay plates were incubated at a 37 C/5% CO2 incubator for 5 hours, 23 nL of compounds dissolved in DMSO, positive controls or DMSO only was transferred to the assay plate by a pin tool. The plates were incubated at 37 C for 16 hours. After 1 uL of LiveBLAzer B/G FRET substrate was added using a Flying Reagent Dispenser, the plates were incubated at room temperature for 2 hours, and fluorescence intensity was measured by an Envision plate reader.
% is scaled to controls: 0 for no effect and ±100 for the full control effect; potency is read from the fitted curve at half-maximal effect.

| Structure (SMILES) | activation | Potency |
| --- | --- | --- |
| CCn1ccnc1CC1COc2ccccc2O1 (stereo not given) | -1.08% |  |
| CCc1ccc(O)c(OC)c1 | -8.43% |  |
| c1cnc(N2CCN(Cc3ccc4c(c3)OCO4)CC2)nc1 | -10.4% |  |
| CCO[Si](CCC1CCC2OC2C1)(OCC)OCC (stereo not given) | -7.37% |  |
| CC(NC(CCc1ccccc1)C(=O)O)C(=O)N1C(=O)N(C)CC1C(=O)O (stereo not given) | -5.18% |  |
| CCN1CCC[C@H]1CNC(=O)c1cc(S(N)(=O)=O)ccc1OC | 0.428% |  |
| Cc1ccc(=O)n(-c2ccccc2)c1 | 0.432% |  |
| Cc1cc2c(cc1S(N)(=O)=O)S(=O)(=O)CCC2 | -0.763% |  |
| CO/N=C(/C(=O)N[C@@H]1C(=O)N2C(C(=O)OCOC(=O)C(C)(C)C)=C(C)CS[C@H]12)c1csc(N)n1 | -0.9% |  |
| Cc1[nH]c(=O)c(C#N)cc1-c1ccc2nccn2c1 | -2.12% |  |
| Cc1cccn2c(=O)c(-c3nnn[nH]3)cnc12 | -1.97% [at 34.3 µM] |  |
| CC(C)=CCCC(C)CC(=O)O (stereo not given) | -10.3% |  |
| CCCCOCCOCCOCc1cc2c(cc1CCC)OCO2 | -0.62% |  |
| CCCCC(CC)COC(=O)c1ccccc1O (stereo not given) | -1.33% |  |
| Nc1ccc(S(=O)(=O)Nc2ccnn2-c2ccccc2)cc1 | 4.44% [at 34.3 µM] |  |
| OC[C@]1(O)OC[C@@H](O)[C@H](O)[C@@H]1O | -10.9% [at 94.8 µM] |  |
| CCCN1CCCC[C@H]1C(=O)Nc1c(C)cccc1C | -12.2% |  |
| CC(=O)Nc1ccc(S(N)(=O)=O)cc1 | -10.5% |  |
| CCOC(=O)Nc1ccc(NCc2ccc(F)cc2)nc1N | -2.01% |  |
| CCCCCSCCCCC | 20.8% |  |

| Structure (SMILES) | activation | Potency |
| --- | --- | --- |
| COC(=O)NN | -9.11% [at 94.8 µM] |  |
| O=C1CCCC(=O)C1 | -0.942% |  |
| CCS(=O)(=O)c1ccc(OC)c(C(=O)OC)c1 | 1.2% |  |
| FC(F)OC(Cl)C(F)(F)F (stereo not given) | -5.92% |  |
| CCCCCCCCCCCCCCCCC | -9.79% |  |
| CC(C(=O)O)c1ccc(CC2CCCC2=O)cc1 (stereo not given) | -9.85% |  |
| N=C(N)c1ccccc1 | 0.297% |  |
| CN(C)CCCSc1ccccc1NC(=O)/C=C/c1ccccc1 | -13.1% |  |
| CC(C)(C)c1ccc(O)c(O)c1 |  | 28.2 µM (active) and 24.3 µM (active) |
| Nc1nc2c(ncn2COC(CO)CO)c(=O)[nH]1 | -0.731% |  |
| CC(C)(O)C(=O)c1ccccc1 | -5.87% |  |
| C=COCC1CCC(CO)CC1 (stereo not given) | 19.5% |  |
| COc1ccc2c(c1)CCCC2=O | -2.24% |  |
| c1ccc(CC2=NCCN2)cc1 | 0.991% |  |
| COCCc1ccc(OCC(O)CNC(C)C)cc1 (stereo not given) | -1.43% |  |
| O=C(O)CNC(=O)c1ccc([N+](=O)[O-])cc1 | -2.07% |  |
| CC(C)NCCCC1(C(N)=O)c2ccccc2-c2ccccc21 | -0.146% |  |
| CC(C)(CC(=O)O)C(=O)O | 15.1% |  |
| CN(C)CCCN1c2ccccc2CCc2ccc(Cl)cc21 | 0.97% |  |
| O=C1CCCCCCCCCCCN1 | -1.24% |  |
